SMN2 splice up: SMN2 splice variant enhancement; Potency, µM (top dose mostly 46.1 µM), without a hit: at the top dose activity change, positive = activation, usual class: activators; 210,000 compounds, 2.8% hits; HEK293 SMN2-luciferase splicing reporter, luminescence, 30-36 h; also: % of control where 0% means no effect; nearly all actives have a fitted effect of over 55% in size
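qHTS luciferase splicing reporter: luminescence rises when SMN2 exon 7 is included in transfected HEK293 cells. Compound exposure lasted 30-36 h at 37C, with 4.5 mM final sodium butyrate as control, followed by a ONE-Glo read.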
FLuc modulator: firefly luciferase modulation, counter-screen for miR-21 project; P08659; purified FLuc, Km substrates, luminescence inhibition; AID 588342; 360,000 compounds, 6.9% hits; Potency, µM (doses to about 57.5 µM), inactives show at the top dose activity change, negative = inhibition, most hits filed as inhibitors;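 also: plate controls were vehicle for no effect and reference inhibitor for full effect; nearly all actives have a fitted effect of over 55% in size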
Target sequence (P08659 whole entry, looked up): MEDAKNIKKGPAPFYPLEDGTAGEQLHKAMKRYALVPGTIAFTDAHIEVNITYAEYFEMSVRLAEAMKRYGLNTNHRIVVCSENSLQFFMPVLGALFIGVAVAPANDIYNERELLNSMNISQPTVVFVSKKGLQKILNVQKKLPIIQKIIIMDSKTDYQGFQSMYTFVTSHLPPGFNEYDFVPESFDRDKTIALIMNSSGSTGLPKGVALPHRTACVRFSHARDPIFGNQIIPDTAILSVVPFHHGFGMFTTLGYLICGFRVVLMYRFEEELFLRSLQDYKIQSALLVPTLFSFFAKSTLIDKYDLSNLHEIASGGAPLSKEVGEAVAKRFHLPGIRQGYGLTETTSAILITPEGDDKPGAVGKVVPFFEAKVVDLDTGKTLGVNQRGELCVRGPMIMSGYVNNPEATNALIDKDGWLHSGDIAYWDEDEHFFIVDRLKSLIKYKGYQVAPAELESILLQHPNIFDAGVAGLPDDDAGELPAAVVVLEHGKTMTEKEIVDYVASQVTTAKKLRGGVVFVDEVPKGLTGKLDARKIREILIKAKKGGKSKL
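Biochemical qHTS of compounds, final roughly 60 µM downward over six points, against 10 nM purified firefly luciferase using Km concentrations of substrates (10 uM D-luciferin, 10 uM ATP) in Tris acetate pH 7.5 buffer; luminescence output.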
NPC1 promoter act: activates the NPC1 promoter. Huh7 NPC1 promoter luciferase reporter, 24 h. 320,000 compounds, 2.4% hits. Potency, µM (top dose mostly 9.22 µM), for the others: at the highest dose activation, hits mostly activators; also: % of control where 0% means no effect; nearly all actives have a fitted effect of over 60% in size
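NPC1 promoter–luciferase Huh7 cells; 24 h compound; luminescence.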
ELG1 repair inh: blocks ELG1-dependent DNA repair in HEK293T cells | HEK293T ELG1-luciferase reporter, luminescence, 16 h; DNA damage induced by 5-fluorouridine | Potency, µM (doses to about 46.1 µM), for the others: top-dose activity change, negative = inhibition, most hits filed as inhibitors | 330,000 compounds, 2.3% hits | AID 504467; also: % is scaled to controls: 0 for no effect and ±100 for the full control effect; nearly all actives have a fitted effect of over 55% in size
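Step one: seed 2,000 cells per well. Step two: pin-transfer compound or DMSO alongside 5-fluorouridine. Step three: incubate 16 hr, 37 °C, 5% CO2. Step four: add ONE-Glo, wait 30 min, read luminescence.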
ELG1 genotox: genotoxicity induction in ELG1-luciferase HEK293T cells. Potency, µM (top dose mostly 46 µM), without a hit: at the top dose activity change, positive = activation, most hits filed as activators. AID 504466. HEK293T ELG1-luciferase reporter, luminescence, 16 h. 330,000 compounds, 1.3% hits; also: % of control where 0% means no effect; nearly all actives have a fitted effect of over 60% in size
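16 hr compound incubation (37 °C, 5% CO2) of HEK293T cells carrying luciferase-tagged ELG1; luciferase then measured by ONE-Glo luminescence after 30 min at RT.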
Rab9 promoter act: activators of Rab9 promoter; Huh7 Rab9 promoter-luciferase reporter, luminescence, 24 h; Potency, µM (highest dose often 9.22 µM), inactives show at the highest dose activation, negative = inhibition, most hits filed as activators; 320,000 compounds, 2.8% hits; AID 485297; also: % of control where 0% means no effect; nearly all actives have a fitted effect of over 60% in size
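Luciferase signal after 10 min detection reagent at ambient indicates Rab9 promoter upregulation; stably transfected Huh7 cells were treated 24 h with compound in DMSO at 37 °C, 5% CO2.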
Starred values were filed as active, the others as inactive; ? = inconclusive; · = no result shown. A selection: hits, their analogues and other compounds. The true share with any hit is near 9.2%. Calls follow the shape of the dose curve; as a rule, active = well fitted curve in the direction sought with a large enough effect; inconclusive = small, poorly fitted or top-dose-only effect, or another doubt; inactive = no such curve, though single readings can be large; an effect the other way counts as inactive or inconclusive. Potency is read from the fitted curve at half-maximal effect.

SMILES	SMN2 splice up	FLuc modulator	NPC1 promoter act	ELG1 repair inh	ELG1 genotox	Rab9 promoter act
CC1=C(C(=O)OCc2ccc3c(c2)OCO3)C(c2ccc(O)c([N+](=O)[O-])c2)NC(=O)N1 (configuration not stated)	6%	-9%	9%	9.2µM*	-16%	12%
COc1cc([N+](=O)[O-])cc2sc(NC(=O)C3CC3)nc12	-4%	-3%	2%	7%	3%	1%
COc1ccccc1-c1nnc(SCC(=O)NNC(=O)c2ccccc2F)n1C	·	1%	-1%	21%	4%	-10%
Cc1c(C(=O)N(CCC#N)c2ccccc2)sc2nc3n(c(=O)c12)CCCC3	·	5%	-4%	0%	0%	-4%
COc1ccc2cc(-c3cc(C(=O)O)c4ccccc4n3)ccc2c1	?	0.067µM*	0.11µM*	?	?	?
O=c1c(-c2ccc(O)cc2)coc2cc(OC3OC(CO)C(O)C(O)C3O)ccc12 (configuration not stated)	?	?	3.2µM*	?	16µM*	?
COc1ccc(CNC(=O)c2cc(Nc3ccc(OC)cc3OC)nc3ccccc23)cc1	4%	7.6µM*	·	·	·	·
Cc1ccc2c(c1)COc1c3ccc(C(=O)NC(C)C)cc3nn1-2	·	3µM*	1.6µM*	?	?	?
COc1cc2nc(CN3CCN(S(=O)(=O)c4cc(C)ccc4C)CC3)[nH]c(=O)c2cc1OC	·	·	·	15µM*	-3%	·
CCCN(C(=O)CCNC(=O)c1ccc(Cl)cc1)c1c(N)n(Cc2ccccc2)c(=O)[nH]c1=O	·	5%	2%	10%	4%	-1%
CC(=O)Nc1ccc(Br)cc1C(=O)C(=O)O	11%	-2%	7%	21%	-4%	12%
COC(=O)c1cc(Cl)c(NC(=O)/C=C/c2ccc(Cl)cc2Cl)cc1OC	-7%	-20%	13%	0%	?	0%
CSCCC(NC(=O)COc1ccccc1)C(=O)N1CCCC(C)C1 (configuration not stated)	·	-1%	6%	16%	0%	14%
c1ccc(N2CCN(c3nc4cc5c(cc4s3)OCCO5)CC2)cc1	10µM*	?	?	?	5%	?
Cc1cccc(-c2nnc(SCC(=O)N3CCCC3)o2)c1	·	27µM*	3.5µM*	?	?	4µM*
O=c1[nH]c(=S)[nH]c2sccc12	12%	-10%	-3%	7%	-2%	4%
COc1ccc(OCc2cc(C(=O)N3CCCC(OC)C3)no2)c2ccccc12 (configuration not stated)	·	27µM*	?	?	?	?
O=C(CNC(=O)C1CCCCC1)Nc1cc(Cl)cc(Cl)c1	22%	2%	1%	6%	-4%	-9%
COc1ccc(OC)c(Nc2cc(C(=O)NCc3ccccc3)c3ccccc3n2)c1	2%	-8%	·	·	·	·
COC(=O)Cc1ccc(NC(=S)N2CCN(C)CC2)cc1	?	5.4µM*	10%	0%	11%	21%
COc1ccccc1CNC(=O)C1CCN(S(=O)(=O)c2ccc3nc4c(c(C(=O)O)c3c2)CCCC4)CC1	·	3%	-2%	19%	4%	-2%
Cn1cccc1C(=O)NCCc1ccccc1	·	4.8µM*	0.4µM*	?	2.3µM*	0.5µM*
COC(=O)CSc1nc2cc(C)ccc2cc1C#N	18µM*	13µM*	1.6µM*	?	?	1.4µM*
COc1ccc(-c2nc3cccc(C)n3c2NCc2ccco2)cc1OC	21%	9.5µM*	6%	?	-12%	4%
CN(C)/C=C/C(=O)c1ccc(Oc2ccccc2)cc1	13µM*	4.3µM*	?	?	4.1µM*	1.4µM*

Screening data from PubChem.
